Screening results as filed in PubChem BioAssay.
Sampled rows, rich in hits. Any-hit rate of the full collection: about 2.4%.
CHRM1 antagonist – human CHRM1 antagonism; inhibition, % at 3 µM; hit rate 1.3% among 360,000; CHO-K1 hM1, Fluo-8 calcium fluorescence, ACh EC80 antagonist;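 active = percent inhibition above its own plate's cutoff, namely the mean of that plate's compound wells plus 3 SD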;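 also: peak over basal fluorescence ratio during 140 s after agonist addition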
Target sequence (P11229 whole entry, looked up): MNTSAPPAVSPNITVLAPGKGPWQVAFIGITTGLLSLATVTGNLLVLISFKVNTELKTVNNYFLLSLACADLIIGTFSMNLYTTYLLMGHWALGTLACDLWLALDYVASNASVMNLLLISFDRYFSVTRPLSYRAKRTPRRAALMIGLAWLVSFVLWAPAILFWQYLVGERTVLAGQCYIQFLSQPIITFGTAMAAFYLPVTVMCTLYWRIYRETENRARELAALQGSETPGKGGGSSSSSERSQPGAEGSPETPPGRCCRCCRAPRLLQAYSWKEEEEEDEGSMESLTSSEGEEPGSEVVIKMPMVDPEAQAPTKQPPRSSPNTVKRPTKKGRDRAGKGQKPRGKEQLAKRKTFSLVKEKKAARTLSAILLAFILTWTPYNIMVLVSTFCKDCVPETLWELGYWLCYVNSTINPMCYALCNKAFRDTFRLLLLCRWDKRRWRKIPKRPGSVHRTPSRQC
CHO-K1 Ca antag – nonselective inhibitor or artifact in parental CHO-K1 cells; hit rate 0.6% among 360,000; AID 602250; ATP-induced calcium, Fluo-8 fluorescence; inhibition, % at 3 µM;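 active = inhibition above a per-plate cutoff, the plate's mean sample inhibition plus 3 SD, cut at about 24% in these data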
CHO-K1 Ca PAM – M1 PAM counterscreen hit in parental CHO-K1 cells; ATP EC20, Fluo-8 calcium fluorescence; 0% at ATP EC20, 100% at ATP max; activation, % at 3 µM; hit rate 0.02% among 360,000;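 active = activation above the run cutoff, the mean activation of all test compounds plus 3 SD, cut at about 40% in these data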;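 also: peak over basal fluorescence ratio in a 140 s read after ATP addition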
CHRM1 PAM – positive allosteric modulators of human M1 muscarinic receptor; hit rate 0.088% among 360,000; activation, % at 3 µM; CHO-K1 hM1, Fluo-8 calcium fluorescence, ACh EC20; 0% = ACh EC20, 100% = maximal ACh; in the data active = activation above about 19%, passing the limit was not always enough
M1 ag parental – M1 agonist counterscreen hit in parental CHO-K1 cells; Fluo-8 calcium fluorescence; scaled to maximal ATP response, vehicle zero; activation, % at 3 µM; hit rate 0.48% among 360,000; AID 602248; in the data active = activation above about 15%;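 also: untransfected CHO-K1 host cells lacking M1 receptor as counterscreen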
CHRM1 agonist – activates human CHRM1 receptor | CHO-K1 hM1, Fluo-8 calcium fluorescence, agonist mode; 0% DMSO, 100% acetylcholine EC100 | activation, % at 3 µM | hit rate 0.33% among 360,000;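 active = activation above the run's mean compound activation plus 3 SD, cut at about 16% in these data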;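 also: peak over basal fluorescence ratio within a 140 s kinetic read after compound addition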
Hits are given with their value.

For CCN(CC)c1ccc(/C=C/[N+](=O)[O-])cc1 the results were CHRM1 antagonist 53.0, CHO-K1 Ca antag 31.0, CHO-K1 Ca PAM inactive, CHRM1 PAM inactive, M1 ag parental 59.6 and CHRM1 agonist 69.9.
CN1C2CCC1C(COC(=O)c1ccccc1)C(O)C2 (configuration not stated) was read as CHRM1 antagonist inactive, CHO-K1 Ca antag inactive, CHO-K1 Ca PAM inactive, CHRM1 PAM inactive, M1 ag parental inactive and CHRM1 agonist inactive.
CC(C)(C)c1ccc(C(=O)C2CCCN(C3CCC3)C2)cc1 (configuration not stated) was read as CHRM1 antagonist 52, CHO-K1 Ca antag inactive, CHO-K1 Ca PAM inactive, CHRM1 PAM inactive, M1 ag parental inactive and CHRM1 agonist inactive.
`CC(Cc1ccccc1Sc1ccccc1)N(C)C` (configuration not stated) gave CHRM1 antagonist 98, CHO-K1 Ca antag inactive, CHO-K1 Ca PAM inactive, CHRM1 PAM inactive, M1 ag parental inactive and CHRM1 agonist inactive.
`O=S(=O)(NC1CN2CCC1CC2)c1ccc(Cl)cc1` (configuration not stated) gave CHRM1 antagonist 25, CHO-K1 Ca antag inactive, CHO-K1 Ca PAM inactive, CHRM1 PAM inactive, M1 ag parental inactive and CHRM1 agonist inactive.
C[N+]1(C)C2CCC1CC(OC(=O)c1ccco1)C2 (configuration not stated) was read as CHRM1 antagonist inactive, CHO-K1 Ca antag inactive, CHO-K1 Ca PAM inactive, CHRM1 PAM inactive, M1 ag parental inactive and CHRM1 agonist inactive.
`CCC(C(=O)N1CCC2(CC1)OCCO2)n1c2ccccc2c2nc(=O)cc(C)n21` (configuration not stated) gave CHRM1 antagonist inactive, CHO-K1 Ca antag inactive, CHO-K1 Ca PAM inactive, CHRM1 PAM inactive, M1 ag parental inactive and CHRM1 agonist inactive.
COc1ccc(C(=O)C2CCCN(CCc3ccccc3)C2)cc1OC (configuration not stated) was read as CHRM1 antagonist 55, CHO-K1 Ca antag inactive, CHO-K1 Ca PAM inactive, CHRM1 PAM inactive, M1 ag parental inactive and CHRM1 agonist inactive.
Screening CN1C2CCC1CC(OC(=O)c1cccc(O)c1)C2 (configuration not stated) returned CHRM1 antagonist 59.1, CHO-K1 Ca antag inactive, CHO-K1 Ca PAM inactive, CHRM1 PAM inactive, M1 ag parental inactive and CHRM1 agonist inactive.
For Cc1cccc(N=Nc2ccc(N(C)C)cc2)c1 the results were CHRM1 antagonist inactive, CHO-K1 Ca antag inactive, CHO-K1 Ca PAM inactive, CHRM1 PAM inactive, M1 ag parental inactive and CHRM1 agonist inactive.
For COC(=O)C1=C(c2cc3ccccc3o2)C[C@@H]2CC[C@H]1N2C(=O)NCCNC(C)=O the results were CHRM1 antagonist 33, CHO-K1 Ca antag inactive, CHO-K1 Ca PAM inactive, CHRM1 PAM inactive, M1 ag parental inactive and CHRM1 agonist inactive.
`Cc1ccc(C(=O)C2CN(C)CC2C(=O)c2ccc(C)cc2)cc1` (configuration not stated) gave CHRM1 antagonist inactive, CHO-K1 Ca antag inactive, CHO-K1 Ca PAM inactive, CHRM1 PAM inactive, M1 ag parental inactive and CHRM1 agonist inactive.
COc1ccc(C(=O)C2CCCN(Cc3ccc(F)cc3F)C2)cc1F (configuration not stated) was read as CHRM1 antagonist 71, CHO-K1 Ca antag inactive, CHO-K1 Ca PAM inactive, CHRM1 PAM inactive, M1 ag parental inactive and CHRM1 agonist inactive.
For COC(=O)C1=C(c2ccc(F)cc2F)C[C@@H]2CC[C@H]1N2C(=O)NC(C)C the results were CHRM1 antagonist inactive, CHO-K1 Ca antag inactive, CHO-K1 Ca PAM inactive, CHRM1 PAM inactive, M1 ag parental inactive and CHRM1 agonist inactive.
Screening COc1ccc(-c2nn(CCC#N)cc2C(=O)NCc2ccccc2)cc1OC returned CHRM1 antagonist inactive, CHO-K1 Ca antag inactive, CHO-K1 Ca PAM inactive, CHRM1 PAM inactive, M1 ag parental inactive and CHRM1 agonist inactive.
`O=C(Nc1cccc(C(F)(F)F)c1)OC1CN2CCC1CC2` (configuration not stated) gave CHRM1 antagonist 102, CHO-K1 Ca antag inactive, CHO-K1 Ca PAM inactive, CHRM1 PAM inactive, M1 ag parental inactive and CHRM1 agonist inactive.
Screening COC(=O)C1=C(c2ccc(Cl)c(C(F)(F)F)c2)C[C@@H]2CC[C@H]1N2C returned CHRM1 antagonist 32, CHO-K1 Ca antag inactive, CHO-K1 Ca PAM inactive, CHRM1 PAM inactive, M1 ag parental inactive and CHRM1 agonist inactive.
Screening O=C(c1cccc2ccccc12)C1CCCN(C2CCC2)C1 (configuration not stated) returned CHRM1 antagonist 26.4, CHO-K1 Ca antag inactive, CHO-K1 Ca PAM inactive, CHRM1 PAM inactive, M1 ag parental inactive and CHRM1 agonist 16.5.
Screening COc1ccc(NC(=O)C2C3CCC(O3)C2C(=O)O)c(OC)c1 (configuration not stated) returned CHRM1 antagonist inactive, CHO-K1 Ca antag inactive, CHO-K1 Ca PAM inactive, CHRM1 PAM inactive, M1 ag parental inactive and CHRM1 agonist inactive.
`CCC(C)(O)C(=O)OC1C(=O)OC2CC3C(C)=CC(O)C(O)C3(C)C3C4(O)OCC23C1C(C)C4O` (configuration not stated) gave CHRM1 antagonist inactive, CHO-K1 Ca antag inactive, CHO-K1 Ca PAM inactive, CHRM1 PAM inactive, M1 ag parental inactive and CHRM1 agonist inactive.
CSc1ccc(CN2CCN(Cc3ccccc3Cl)CC2)cc1 was read as CHRM1 antagonist inactive, CHO-K1 Ca antag inactive, CHO-K1 Ca PAM inactive, CHRM1 PAM inactive, M1 ag parental inactive and CHRM1 agonist inactive.
Cc1ccc(NC2=NCCCS2)c(C)c1C was read as CHRM1 antagonist inactive, CHO-K1 Ca antag inactive, CHO-K1 Ca PAM inactive, CHRM1 PAM inactive, M1 ag parental inactive and CHRM1 agonist inactive.
`Cc1ccc(S(=O)(=O)NP(=O)(Oc2ccccc2)Oc2ccccc2)cc1` gave CHRM1 antagonist inactive, CHO-K1 Ca antag inactive, CHO-K1 Ca PAM inactive, CHRM1 PAM inactive, M1 ag parental inactive and CHRM1 agonist inactive.
CSCCC(c1nnnn1C1CCCCC1)N1CCC(n2c(=O)[nH]c3ccccc32)CC1 (configuration not stated) was read as CHRM1 antagonist 34, CHO-K1 Ca antag inactive, CHO-K1 Ca PAM inactive, CHRM1 PAM inactive, M1 ag parental inactive and CHRM1 agonist inactive.
Cc1cccc(OP(N)(=O)Oc2cccc(C)c2C)c1C was read as CHRM1 antagonist inactive, CHO-K1 Ca antag inactive, CHO-K1 Ca PAM inactive, CHRM1 PAM inactive, M1 ag parental inactive and CHRM1 agonist inactive.
For CC(C)N(CCC(C(N)=O)(c1ccccc1)c1ccccn1)C(C)C (configuration not stated) the results were CHRM1 antagonist inactive, CHO-K1 Ca antag inactive, CHO-K1 Ca PAM inactive, CHRM1 PAM inactive, M1 ag parental inactive and CHRM1 agonist inactive.
For COC(=O)C1=C(c2ccccc2)C[C@@H]2CC[C@H]1N2C the results were CHRM1 antagonist 60, CHO-K1 Ca antag inactive, CHO-K1 Ca PAM inactive, CHRM1 PAM inactive, M1 ag parental inactive and CHRM1 agonist inactive.
O=C(C(=O)N1CCOCC1)c1cn(Cc2ccccc2F)c2ccccc12 was read as CHRM1 antagonist inactive, CHO-K1 Ca antag inactive, CHO-K1 Ca PAM inactive, CHRM1 PAM inactive, M1 ag parental inactive and CHRM1 agonist inactive.
Screening CCn1ccnc1CN1CCCC(C(=O)c2cccc(C(F)(F)F)c2)C1 (configuration not stated) returned CHRM1 antagonist 78, CHO-K1 Ca antag inactive, CHO-K1 Ca PAM inactive, CHRM1 PAM inactive, M1 ag parental inactive and CHRM1 agonist inactive.
